Drawing on PubChem BioAssay AID686979 (National Center for Advancing Translational Sciences (NCATS), 2013), this text covers Potency and activity change, negative = growth inhibition for 108 compounds.

Hit rate of the full screen: of about 420,000 compounds, about 50,000 (12%) were called active. Entries that show only a call come without a potency. Roughly 26% stayed inconclusive and do not appear here. The sample holds actives, similar compounds and a random draw of the others, so the mix is not that of the screen. Unmarked numbers belong to inactive results. Calls follow the shape of the dose curve; as a rule, active = well fitted inhibition curve with a large enough effect; inconclusive = small, poorly fitted or top-dose-only effect; inactive = flat fitted curve, though single readings scatter.
Potency is read from the fitted curve at half-maximal effect.

The nature of the test: qHTS for Inhibitors of human tyrosyl-DNA phosphodiesterase 1 (TDP1): qHTS in cells in presence of CPT. Also: nearly all actives have a fitted effect of over 55% in size. As to conditions: chicken DT40 Tdp1-/-;hTDP1 cells + 20 nM CPT, ATP luminescence, 48 h; series mostly up to 46.2 µM. A digest of the protocol:
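Chicken DT40 Tdp1-/- cells complemented with human TDP1, 400 cells/well, exposed to compounds plus 20 nM camptothecin for at least 48 h at 37 C; viability read as ATP content by CellTiter-Glo luminescence.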
In general terms: In qHTS, concentration-response curves come from the screen itself.
On to `CC(=O)NCc1ccc(-c2csc(NC(=O)CCCc3nc4ccccc4c(=O)[nH]3)n2)cc1`, for which the Potency result is “inactive”. The same measure, in the same setting: the value for `COCCn1cnnc1SCC(=O)Nc1cccc(S(=O)(=O)N2CCCCC2)c1` was “inactive”. On the same count and under the same terms, to `CCOC(=O)c1cnc(-n2nc(C)cc2C)nc1-n1nc(C)cc1C` belongs “inactive”; to `COc1ccc(C(=O)Nc2cccc(NC(=O)c3ccc(OC)cc3OC)n2)c(OC)c1`, 20.6 µM (active); to `O=C(c1cccc([N+](=O)[O-])c1)N1CCN(C(=O)c2ccco2)CC1`, “inactive”. The same measure, in the same setting: the value for `O=c1ccn([C@@H]2O[C@H](CNS(=O)(=O)c3cc4ccccc4s3)[C@@H](O)[C@H]2O)c(=O)[nH]1` was “inactive”; that for `Cc1nc(N2CCOCC2)c2c(C(=O)NCc3cccc(Cl)c3)c(C)oc2n1` was “inactive”.

On to `Cc1cc(C)nc(N/N=C/c2ccc([N+](=O)[O-])o2)n1`, for which the Potency is 23.1 µM (active). The same measure, in the same setting: to `Cc1nc(N)c(Br)c(C)c1Br` belongs “inactive”; to `CCOc1ccc(S(=O)(=O)NCCC(=O)N2CCCCCCC2)cc1`, “inactive”. Still for that read-out and setting: the value for `O=C(O)CC1(CC(=O)Nc2cccc(C(F)(F)F)c2)CCCC1` was “inactive”; that for `O=C(COC(=O)COc1cccc(F)c1)NCC1CCCCC1` was “inactive”; that for `CCC(=O)Nc1nc(OC)cc(OC)n1` was “inactive”. The same measure, in the same setting: the value for `COC(=O)c1c(NC(=O)COc2ccc(Cl)cc2Cl)sc2c1CC(C)(C)NC2(C)C` was 7.31 µM (active); that for `O=C(O)C1=C[C@H](c2cccs2)C[C@H](OCCCCO)O1` was “inactive”; that for `Cc1c(C(=O)NC2CCCCC2)oc2ccccc12` was “inactive”. Turning to `CCOc1ccc(C2C(C(=O)O)c3ccccc3C(=O)N2CCN2CCOCC2)cc1` (stereo not drawn), the Potency result is “inactive”. Take `COc1ccc(CCC(=O)NCCc2csc(-c3ccc(Cl)cc3)n2)cc1`: the Potency is 23.1 µM (active).

Turning to `CN(CCc1ccccn1)C(=O)c1ccc(OC2CCN(Cc3ccccn3)CC2)cc1`, the Potency entry is “inactive”. The same measure, in the same setting: the value for `O=C(Oc1ccc(Br)cc1)c1cccnc1` was “inactive”; that for `CCOC(=O)C1=C(C)c2ccccc2OC1C(=O)OCC` (stereo not drawn) was “inactive”. Same read-out and setting: to `COC(=O)C[C@H]1C[C@@H]2c3cc(NC(=O)Nc4ccccc4)ccc3O[C@@H]2[C@@H](CO)O1` belongs “inactive”. The same measure, in the same setting: the value for `O=C(NC1CCCCC1)c1cc(C2CC2)on1` was “inactive”.

For the compound `CC1CCN(C(=O)CSc2nnc(-c3ccco3)n2N)CC1`, the Potency entry was “inactive”. `COc1ccccc1-c1sc2ccccc2c1-c1ccc(C(C)=O)cc1`: the Potency entry was “inactive”.

Take `Cc1ccc(S(=O)(=O)N(C)C)cc1NC(=O)C(C)OC(=O)c1ccc2ccccc2n1` (stereo not drawn): the Potency result is “inactive”. Still for that read-out and setting: to `Cc1ccc2[nH]c(=O)c(CN(CCCN(C)C)C(=O)Nc3cccc(Cl)c3)cc2c1` belongs 20.6 µM (active); to `Cc1ccc(NC2CCCN(C(=O)CCC3(C)CC3)C2)cc1C` (stereo not drawn), “inactive”; to `COc1cccc(/C=C/C(=O)Nc2ccc3c(c2)OCCO3)c1`, “inactive”. In the case of `COc1ccc(C(=O)CSc2c(C(C)C)cnc3c2c(=O)n(C)c(=O)n3C)cc1`, the Potency is 16.4 µM (active).

Regarding `Cc1cccc(NC(=S)N2CCC(O)CC2)c1C`, the Potency result is “inactive”. As for `O=c1cnnc(Nc2ccccc2F)[nH]1`, the Potency entry was “inactive”. With `COc1ccc(S(=O)(=O)N2CCN(C(=S)NCC3CCCO3)CC2)cc1OC` (stereo not drawn), the Potency result was “inactive”. The same measure, in the same setting: to `O=c1ccc(-c2ccc(S(=O)(=O)Nc3ccccc3)o2)n[nH]1` belongs “inactive”; to `COc1ccc(-c2nc(CS(=O)CC(=O)NCc3ccccc3)c(C)o2)cc1OC` (stereo not drawn), “inactive”; to `O=C(c1ccc2c(c1)C(=O)N(c1ccc(Cl)cc1)C2=O)N1CCN(c2ccccn2)CC1`, “inactive”. As to `Cc1ccccc1CN1CCC(CNC(=O)c2c(C)oc3ncnc(N4CCCCC4)c23)CC1`, the Potency result is “inactive”. In the case of `Cc1ccc(SCC(=O)NNC(=O)c2ccc(S(C)(=O)=O)cc2)cc1`, the Potency result is “inactive”. `c1ccc(CSCCc2ccncc2)cc1`: the Potency result was “inactive”. On the same count and under the same terms, to `O=C(Cn1c(-c2cscn2)nc2ccccc21)Nc1ccc(Cl)cc1` belongs 5.8 µM (active); to `Cc1[nH]c(C)c(S(=O)(=O)N2CCC(C)CC2)c1C(=O)N1CCCC1`, “inactive”; to `C[C@H]1CN([C@@H](C)CO)C(=O)CCCn2cc(nn2)CO[C@@H]1CN(C)S(=O)(=O)c1cccc(C#N)c1`, “inactive”. Regarding `CCCCCCCC/C=C\CCCCCCCC(=O)OC[C@H](CO)OC(C)=O`, the activity change, negative = growth inhibition is 0.476% [at 4.12 µM]. `COC(=O)c1ccc(NC(=O)c2cc(S(=O)(=O)N3CCC(C)CC3)cn2C)cc1`: the Potency entry is “inactive”.

As to `CCOc1ccc(N/C=C/C(=O)c2cc(OC)c(OC)c(OC)c2)cc1`, the Potency is 14.6 µM (active). With `CCN(CC(=O)Nc1cc(Cl)ccc1C)C(=O)Cn1c(=O)cnc2ccccc21`, the Potency result was “inactive”.

As to `CCC(=O)Nc1ccccc1C(=O)N1CCN(Cc2ccccc2)CC1`, the Potency result is “inactive”.

On to `O=C(COC(=O)/C=C/c1ccc(Br)o1)Nc1cccc(S(=O)(=O)N2CCOCC2)c1`, for which the Potency result was “inactive”.

Take `O=C(NC1CCN(C(=S)Nc2ccc(Cl)cc2)CC1)C1CCCCC1`: the Potency entry is “inactive”. Still for that read-out and setting: the value for `Cc1cccc(Cn2cnc3c(N)c(C)c(C)cc32)c1` was “inactive”; that for `O=C(CSc1nccn1-c1cccc(F)c1)NC1CCCC1` was “inactive”. The same measure, in the same setting: to `CCOc1ccc(NC(=O)CCC(=O)N2CC(C)Oc3ccc(C)cc32)cc1` (stereo not drawn) belongs 25.9 µM (active); to `Cc1cccc(N(C(=O)c2sc(C)nc2C)C(C(=O)NCC2CCCO2)c2ccccc2)c1` (stereo not drawn), “inactive”; to `Cc1ccc(-c2noc(-c3nnn(-c4cccc(C(F)(F)F)c4)c3N)n2)cc1`, “inactive”. Take `Cc1ccc(NC(=O)COC(=O)CN2CCSC2=O)cc1F`: the Potency entry was “inactive”.

In the case of `NC(=O)C1CC(=O)N(c2ccc(OCC(=O)NCc3ccccc3)cc2)C1` (stereo not drawn), the Potency entry is “inactive”.

`O=C(c1cnccn1)N1CCC2(CCCN(Cc3ccccc3)C2)CC1`: the Potency result was “inactive”. Same read-out and setting: to `CC(C)C(=O)N1CC(=O)Nc2ccc(F)cc2C1c1ccc(F)cc1` (stereo not drawn) belongs “inactive”; to `CC(Sc1nnc(C2CC2)n1C1CC1)C(=O)Nc1ccc(C(N)=O)cc1` (stereo not drawn), “inactive”; to `O=C(NCc1nnc(SCC(=O)N2CCCc3ccccc32)o1)c1ccccc1F`, “inactive”. Still for that read-out and setting: the value for `COc1ccc(NC(=O)C2(C)Cc3c(-c4ccc(C(N)=O)cc4)ccnc3O2)cc1` (stereo not drawn) was “inactive”.

Take `Cc1c(NC(=O)c2cc(-c3ccc(Br)cc3)on2)c(=O)n(-c2ccccc2)n1C`: the Potency entry was “inactive”. For `CC(=O)Oc1ccc(-c2nc3c(C)cccc3c(=O)o2)cc1`, the Potency entry is “inactive”. On the same count and under the same terms, the value for `CC(=O)Nc1cccc(C(=O)OCC(=O)Nc2nnc(-c3ccccc3)o2)c1` was “inactive”; that for `Cc1nn(-c2ccccc2)c(C)c1NC(=O)COc1ccc(Cl)cc1Cl` was 16.4 µM (active). Same read-out and setting: to `CC1(C)CN(c2ccc(-c3ccnc4ncnn34)cc2)C1=O` belongs “inactive”. As for `O=C(Nc1cc(-c2nc3ncccc3o2)ccc1Cl)c1ccco1`, the Potency entry was “inactive”.

Turning to `CCC(CC)NC(=O)CSc1nnc(-c2c[nH]c3ccccc23)o1`, the Potency entry was “inactive”. Same read-out and setting: to `CCOC(=O)CCC(NC(=O)c1ccc(CNc2nc3cc(C(F)(F)F)ccc3nc2C(=O)OCC)cc1)C(=O)OCC` (stereo not drawn) belongs “inactive”; to `Cc1c(NC(=O)/C=C/C(=O)O)cccc1[N+](=O)[O-]`, “inactive”; to `Cc1cc2nc(-c3ccc(NC(=O)c4cc5ccccc5o4)cc3)oc2cc1C`, “inactive”. Still for that read-out and setting: the value for `O=c1oc2cc(O)ccc2cc1-c1ccc(F)cc1` was 20.6 µM (active).

Take `CCc1ccc(C(CNc2nc(C(F)(F)F)nc3ccccc23)N(C)C)cc1` (stereo not drawn): the Potency was 16.4 µM (active).

Consider `COc1cccc(/C=C2\Sc3ccc(C(=O)NCC4CCCO4)cc3N(C)C2=O)c1` (stereo not drawn), for which the Potency was 18.4 µM (active). Same read-out and setting: to `CCOC(=O)N(Cc1ccccc1)C1CC1` belongs “inactive”. Same read-out and setting: to `CCCCn1nc(C(=O)N2CCc3ccccc32)c2ccccc2c1=O` belongs 18.4 µM (active); to `CN1CCN2c3ccccc3Cc3ccccc3[C@@H]2C1`, 13.3 µM (active).

Take `CCc1ccc(CN(C)C(=O)C2CCC(=O)N(Cc3cccc(OC)c3)C2)nc1` (stereo not drawn): the Potency result is “inactive”. On the same count and under the same terms, to `Cc1ccc(S(=O)(=O)N2CCN(Cc3cccc(C)c3O)CC2)cc1` belongs “inactive”; to `COc1ccc(O)c(/C=N/N=C/c2cccc([N+](=O)[O-])c2)c1`, “inactive”.

As to `CN=C1S/C(=C\c2c(OC)cc(OC)cc2OC)C(=O)N1C`, the Potency entry is “inactive”.

Turning to `Cc1ccc(CN(Cc2cccnc2)C(=S)Nc2cc(Cl)ccc2C)cc1`, the Potency was 13 µM (active).

Take `COc1cc(C2C(C(=O)c3cccs3)=C(O)C(=O)N2CCN2CCOCC2)ccc1OCCC(C)C` (stereo not drawn): the Potency result is “inactive”. On the same count and under the same terms, the value for `O=[N+]([O-])c1ccc2nc(-c3ccccn3)[nH]c2c1` was 0.651 µM (active).

As for `O=C1c2ccccc2C(c2nc3ccccc3[nH]2)N1c1ccccc1` (stereo not drawn), the Potency result was “inactive”.

As to `CCCCC(O)C1=C[N+](=O)CC=C1` (stereo not drawn), the Potency result was “inactive”.

Regarding `CC(=O)NC(Cc1c[nH]c2ccccc12)C(=O)NCCc1ccccc1` (stereo not drawn), the Potency entry is “inactive”. Consider `O=C(COC(=O)CCCSc1nc2ccccc2[nH]1)Nc1ccc(Oc2ccccc2)cc1`, for which the Potency result is “inactive”. Still for that read-out and setting: to `Cc1ccc(CNC(=O)COc2ccc3c(c2)CCC3)cc1` belongs “inactive”; to `Cc1ccc(S(=O)(=O)N(C)C2(C)CCS(=O)(=O)C2)cc1` (stereo not drawn), “inactive”; to `CC(CCc1ccccc1)NC(=O)c1cnc(Cl)c(Cl)c1` (stereo not drawn), “inactive”. The same measure, in the same setting: to `CCOc1ccc(-n2cnc3c(=O)[nH]c(N)nc32)cc1` belongs “inactive”; to `CCOC(=O)C1CCCN(C(=O)Cn2ncc3c(=O)oc4ccc(C)cc4c32)C1` (stereo not drawn), “inactive”. Regarding `O=C1N[C@@H](c2ccccc2)COC(=O)[C@H](Cc2ccc(F)cc2)C/C=C\C[C@@H]1CC(=O)N(CCO)Cc1ccccc1`, the Potency was 23.1 µM (active). On the same count and under the same terms, to `Cc1oc(-c2ccccc2F)nc1CS(=O)CC(=O)NCCN1CCCCC1C` (stereo not drawn) belongs “inactive”; to `Nc1nonc1-n1nnc(C(=O)N/N=C/c2ccc(Cl)cc2)c1-c1ccc2c(c1)OCO2`, “inactive”.

As to `O=C(CSC1=Nc2ccccc2C2=NC(CC(=O)NCc3ccco3)C(=O)N12)NCc1ccco1` (stereo not drawn), the Potency entry was “inactive”. On the same count and under the same terms, the value for `O=C(O)C1CCCN(CCC=C(c2ccccc2)c2ccccc2)C1` (stereo not drawn) was “inactive”; that for `Cc1cc(F)ccc1NC1(c2ccccc2)C(=O)c2ccccc2C1=O` was “inactive”; that for `Cn1c(=O)n(C)c2cc(S(=O)(=O)Nc3ccc(F)cc3)ccc21` was 16.4 µM (active). Same read-out and setting: to `O=C(NCCCCCCCCCNC(=O)C(F)(F)F)C(F)(F)F` belongs “inactive”; to `CCCC(=O)Nc1ccc2c(c1)nc1n2CCSC1`, “inactive”; to `COc1ccccc1-n1cnc2cc(C(=O)NCC3CCCO3)ccc21` (stereo not drawn), “inactive”.

`CCc1c(C)nc2cc(C)[nH]n2c1=O`: the Potency entry is “inactive”.

With `Cc1c(CCC(=O)O)c(=O)oc2c(C)c(OCc3ccccc3Cl)ccc12`, the Potency result was “inactive”. On the same count and under the same terms, the value for `O=C1Oc2ccccc2C(=O)/C1=C/c1ccccc1O` was 5.8 µM (active); that for `CCCCN(C)CCNC(=O)C1CCCN(S(=O)(=O)c2cccc3nsnc23)C1` (stereo not drawn) was “inactive”. Still for that read-out and setting: the value for `CCOC(=O)c1oc2c(CN3CCN(C)CC3)c(O)ccc2c(=O)c1-c1ccc(Br)cc1` was “inactive”.
